Screening results (PubChem BioAssay)
In the library only some 9.4% were active in any assay of this set; here they are far more common.
Rab9 promoter act: Rab9 promoter activation; Potency, µM (top dose mostly 9.22 µM), for inactives: at the top dose activation, negative = inhibition, most hits filed as activators; 320,000 tested, 2.8% active; AID 485297; Huh7 Rab9 promoter-luciferase reporter, luminescence, 24 h; also: % of control where 0% means no effect; nearly all actives have a fitted effect of over 60% in size
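Huh7 cells stably carrying Rab9 promoter–luciferase reporter, plated 1500 cells/well, compound added after 2 h and incubated 24 h at 37 °C; luciferase luminescence then read after 10 min with detection reagent.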
NPC1 prom act: activators of NPC1 promoter; Huh7 NPC1 promoter luciferase reporter, 24 h; Potency, µM (highest dose often 9.22 µM), for the others: top-dose activation, most hits filed as activators; 320,000 tested, 2.4% active; also: % of control where 0% means no effect; nearly all actives have a fitted effect of over 60% in size
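Stable NPC1-promoter luciferase Huh7 line; cpd (DMSO) 24 h, 37 °C, 5% CO2; Amplite luciferase reagent 10 min RT; luminescence readout. qHTS format.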
ELG1 repair inh: blocks ELG1-dependent DNA repair in HEK293T cells; 330,000 tested, 2.3% active; Potency, µM (titrated, usually from 46.1 µM), for inactives: top-dose activity change, negative = inhibition, hits mostly inhibitors; AID 504467; HEK293T ELG1-luciferase reporter, luminescence, 16 h; DNA damage induced by 5-fluorouridine; also: % is scaled to controls: 0 for no effect and ±100 for the full control effect; nearly all actives have a fitted effect of over 55% in size
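Quantitative HTS, concentration-response format. 2,000 cells/well co-treated with 5-fluorouridine and compound, 16 hr in 5% CO2 at 37 °C; ONE-Glo luminescence read after 30 min.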
FLuc modulator: inhibits or activates purified firefly luciferase, miR-21 counter-screen; P08659; purified FLuc, Km substrates, luminescence inhibition; Potency, µM (highest dose often 57.5 µM), inactives show at the top dose activity change, negative = inhibition, hits mostly inhibitors; 360,000 tested, 6.9% active; AID 588342;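 also: plate controls were vehicle for no effect and reference inhibitor for full effect; nearly all actives have a fitted effect of over 55% in size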
Target sequence (P08659 whole entry, looked up): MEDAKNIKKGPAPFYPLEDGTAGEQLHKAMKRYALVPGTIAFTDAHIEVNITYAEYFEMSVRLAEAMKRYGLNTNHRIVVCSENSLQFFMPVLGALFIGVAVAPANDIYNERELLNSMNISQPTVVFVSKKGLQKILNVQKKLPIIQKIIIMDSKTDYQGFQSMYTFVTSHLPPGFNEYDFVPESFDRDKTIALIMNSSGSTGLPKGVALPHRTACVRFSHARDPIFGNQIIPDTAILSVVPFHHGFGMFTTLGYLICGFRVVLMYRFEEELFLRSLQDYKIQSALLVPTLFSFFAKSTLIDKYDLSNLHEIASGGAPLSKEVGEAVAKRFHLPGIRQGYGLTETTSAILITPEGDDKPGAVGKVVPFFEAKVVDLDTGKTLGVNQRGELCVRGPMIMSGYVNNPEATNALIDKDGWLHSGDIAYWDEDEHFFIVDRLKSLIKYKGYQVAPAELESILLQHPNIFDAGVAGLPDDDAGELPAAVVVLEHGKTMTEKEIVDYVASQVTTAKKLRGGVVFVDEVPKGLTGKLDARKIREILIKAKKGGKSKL
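Biochemical qHTS of compounds, final roughly 60 µM downward over six points, against 10 nM purified firefly luciferase using Km concentrations of substrates (10 uM D-luciferin, 10 uM ATP) in Tris acetate pH 7.5 buffer; luminescence output.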
SMN2 splice up: increases expression of the SMN2 splice variant; HEK293 SMN2-luciferase splicing reporter, luminescence, 30-36 h; Potency, µM (highest dose often 46.1 µM), without a hit: at the top dose activity change, positive = activation, hits mostly activators; 210,000 tested, 2.8% active; also: % of control where 0% means no effect; nearly all actives have a fitted effect of over 55% in size
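qHTS luciferase splicing reporter: luminescence rises when SMN2 exon 7 is included in transfected HEK293 cells. Compound exposure lasted 30-36 h at 37C, with 4.5 mM final sodium butyrate as control, followed by a ONE-Glo read.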
ELG1 genotoxic: inducers of genotoxicity in HEK293T ELG1-luciferase cells; 330,000 tested, 1.3% active; Potency, µM (titrated, usually from 46 µM), inactives show at the highest dose activity change, positive = activation, usual class: activators; AID 504466; HEK293T ELG1-luciferase reporter, luminescence, 16 h; also: % of control where 0% means no effect; nearly all actives have a fitted effect of over 60% in size
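Screening used a luciferase reporter fused to human ELG1 in HEK293T cells. Luminescence was read on a CCD plate imager after 16 hr exposure and 30 min ONE-Glo incubation.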
ELG1 FLuc counter: luciferase inhibition in cell-free luciferin readout for ELG1 hits; Potency, µM (series often up to 46.1 µM), for the others: at the top dose activity change, negative = inhibition, most hits filed as inhibitors; shares compounds with ELG1 repair inh; 350 tested, 3% active; cell-free firefly luciferase luminescence counter-screen, ViewLux; also: % is scaled to controls: 0 for no effect and ±100 for the full control effect
ELG1 Luc conf: confirmation of human ELG1-dependent DNA repair inhibitors | 670 tested, 68% active | shares compounds with ELG1 repair inh | Potency, µM (top dose mostly 46.1 µM), for the others: at the highest dose activity change, negative = inhibition, most hits filed as inhibitors | HEK293T ELG1-luciferase levels, luminescence; cells co-treated with 5-fluorouridine; also: % is scaled to controls: 0 for no effect and ±100 for the full control effect; nearly all actives have a fitted effect of over 55% in size
ELG1-Luc MMS: confirmation of human ELG1 repair inhibitors, MMS stimulated; shares compounds with ELG1 repair inh; HEK293T luciferase-tagged ELG1 level, MMS stimulated; Potency, µM (series often up to 46.1 µM), for the others: at the highest dose activity change, negative = inhibition, most hits filed as inhibitors; 670 tested, 53% active; also: % is scaled to controls: 0 for no effect and ±100 for the full control effect; nearly all actives have a fitted effect of over 60% in size
ELG1 5-FU: confirmation of ELG1 repair inhibitors: viability with 5FU; cell viability with 5-FU, ELG1-dependent repair; Potency, µM (series often up to 46.1 µM), for inactives: at the highest dose activity change, negative = viability loss, most hits filed as cytotoxic; 670 tested, under 10 active; shares compounds with ELG1 repair inh;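 also: ELG1-luc HEK293T cells cotreated with 5-fluorouridine at 10 µM final; viability measured 16 h after compound addition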
ELG1 MMS cell: confirmation of ELG1 repair inhibitors: viability with MMS; shares compounds with ELG1 repair inh; Cell viability with MMS, ELG1-dependent DNA repair; Potency, µM (doses to about 46.1 µM), inactives show top-dose activity change, negative = viability loss, usual class: cytotoxic; 670 tested, 33% active; AID 624251;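 also: ELG1-luc HEK293T cells co-treated with 10 µM MMS; viability read 16 h after compound addition; % is scaled to controls: 0 for no effect and ±100 for the full control effect; nearly all actives have a fitted effect of over 60% in size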
ELG1 unstim viab: counter-screen for ELG1 repair inhibitors: unstimulated cell viability; shares compounds with ELG1 repair inh; cell viability counter-screen, unstimulated, luminescence; Potency, µM (top dose mostly 45.9 µM), for inactives: at the highest dose activity change, negative = loss of viability, usual class: cytotoxic; 900 tested, 8% active; AID 624252;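 also: compound exposure lasted 16 hours before reading; % is scaled to controls: 0 for no effect and ±100 for the full control effect; nearly all actives have a fitted effect of over 55% in size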
FLuc enzyme: inhibits purified firefly luciferase, counter-screen for ELG1 hits. shares compounds with ELG1 repair inh. purified firefly luciferase, luminescence counter-screen. Potency, µM (doses to about 57.5 µM), for the others: top-dose activity, negative = inhibition, actives largely listed as inhibitors. 350 tested, 10% active; also: % is scaled to controls: 0 for no effect and ±100 for the full control effect
* hit, by the source's call; ? = inconclusive; · = not tested or not shown; [ ] = remark or other dose. Calls follow the shape of the dose curve; as a rule, active = well fitted curve in the direction sought with a large enough effect; inconclusive = small, poorly fitted or top-dose-only effect, or another doubt; inactive = no such curve, though single readings can be large; an effect the other way counts as inactive or inconclusive. Potency is read from the fitted curve at half-maximal effect.

SMILES	Rab9 promoter act	NPC1 prom act	ELG1 repair inh	FLuc modulator	SMN2 splice up	ELG1 genotoxic	ELG1 Luc conf	ELG1-Luc MMS	ELG1 5-FU	ELG1 MMS cell	ELG1 unstim viab	others
Cc1ccc(NC(=O)C(=O)NCC(c2cccnc2)N2CCN(Cc3ccccc3)CC2)cc1 (centres undefined)	·	·	·	5.1%	·	·	·	·	·	·	·
COc1ccccc1NC(=O)C(C)Sc1nnc2ccc3ccccc3n12 (centres undefined)	·	·	·	0.4%	·	·	·	·	·	·	·
Cc1cc(C)cc(NC(=O)C(=O)NCC(c2ccc3c(c2)OCO3)N2CCN(C)CC2)c1 (centres undefined)	·	·	·	1.8%	·	·	·	·	·	·	·
Cc1csc(SCC(=O)Nc2cccc3nsnc23)n1	11.6%	13.2%	2.59µM*	?	-4.9%	-6.6%	2.81µM*	?	-10.3%	-5.5%	-19.4%
COc1ccc(C(=O)Nc2nc(-c3ccccn3)cs2)cc1S(=O)(=O)N1CCOCC1	·	·	4.11µM*	·	·	-4.3%	12.5µM*	22.3µM*	-1.5%	28.1µM*	?
N#C/C(=C\c1cccnc1)c1ccccn1	19.4%	1.8%	?	-6.7%	·	9.2%	·	·	·	·	4.3%	ELG1 FLuc counter=44.4%;FLuc enzyme=-3.0%
Cc1nc(SCc2cc(=O)c3cccc(F)c3[nH]2)n[nH]1	·	·	·	2.2%	·	·	·	·	·	·	·
COc1ccc(OC[C@@H](O)CNC(=O)c2cccc3c2C(=O)c2ccc(-c4ccc(F)cc4OCc4ccccc4)cc2S3(=O)=O)cc1	·	·	2.31µM*	·	·	0.6%	3.15µM*	4.8%	?	?	0.4%
CC(C)(C)CC(C)(C)c1ccc(OCCO)cc1	·	·	·	·	-63.6%	·	·	·	·	·	·
Cc1cccn2c(CNCC3(c4ccccc4)CCCC3)c(C(=O)N3CCOCC3)nc12	0.6%	-4.4%	2.91µM*	0.4%	·	-12.7%	?	12.5µM*	-8.7%	25µM*	?
Cc1conc1NC(c1cccs1)c1ccc2cccnc2c1O (centres undefined)	-2.8%	-6.6%	1.3%	-14.5%	-77.5%	1.1%	·	·	·	·	·
COc1ccc(C(=O)/C=C/c2ccc(O)cc2)c(O)c1CC=C(C)C	8.3%	3.5%	-5.8%	?	-15.3%	6.0%	·	·	·	·	·
COc1cc2cc(CN(CCc3cccc(C)c3)C(=S)NCCCN(C)C)c(=O)[nH]c2cc1OC	-2.6%	-4.0%	-8.1%	0.6%	-12.6%[1.84 µM]	-0.9%	·	·	·	·	·
CN(C(=O)c1cc(S(=O)(=O)N2CCCCC2)c[nH]1)C1CCCCC1	-0.4%	0.9%	-11.6%	3.8%	·	-3.6%	·	·	·	·	·
Cc1c(C)c2ccc(OCC(=O)N3CCN(C(=O)C4COc5ccccc5O4)CC3)cc2oc1=O (centres undefined)	-0.6%	-2.8%	1.83µM*	?	·	-10.9%	3.97µM*	-17.6%	?	-6.2%	?
O=C(Nc1ccc2c(c1)OCO2)C1CCCN1C(=O)Nc1cccc(F)c1 (centres undefined)	13.1%	-3.1%	?	-1.6%	-4.3%	-2.8%	·	·	·	·	·
Cc1c(C(=O)NCc2cccc(F)c2)oc2c1-c1[nH]ncc1CC2	·	·	·	-9.4%	·	·	·	·	·	·	·
CCOC(=O)N1CCN(C(=O)c2cnn3c(C(F)F)cc(-c4ccc(C)cc4)nc23)CC1	-7.3%	-6.1%	3.66µM*	4.8%	9.2%	-17.6%	3.53µM*	5.4%	?	-7.8%	?
Cc1nn(-c2ccccc2)c(N2CCCC2)c1/C=N/NC(=O)c1cc(-c2ccccc2)nc2ccccc12	-8.3%	-2.6%	3.66µM*	-2.8%	7.2%	-10.9%	7.91µM*	?	-5.6%	-7.6%	?
CCOc1cc(N2CCOCC2)c(OCC)cc1NC(=O)c1nn(CC)c(=O)c2ccccc12	-8.1%	-3.4%	2.31µM*	-2.1%	·	-6.5%	2.23µM*	14.1µM*	-8.7%	?	?
c1ccc2c(c1)CCN(c1nc(CN3CCOCC3)nc3sc4c(c13)CCCC4)C2	-2.2%	0.4%	10.3µM*	3.5%	?	-1.4%	9.97µM*	?	?	-19.3%	-20.4%	ELG1 FLuc counter=-10.5%;FLuc enzyme=-1.7%
OCCCNc1ncnc2scc(-c3ccc(Cl)cc3)c12	-5.2%	-1.3%	4.61µM*	1.9%	·	-12.9%	5.6µM*	15.8µM*	-0.5%	5.2%	?
CC(C)(C)c1ccc(OCCC(=O)OCC(=O)NC(=O)NC2CCCC2)cc1	16.2%	-0.4%	-12.8%	?	·	-43.6%	·	·	·	·	·
CN(C)S(=O)(=O)c1ccc(NC(=O)c2cc(-c3cccs3)nc3ccccc23)cc1	-8.8%	-5.3%	3.66µM*	-2.7%	-8.2%	-7.9%	?	?	2.9%	-12.2%	?
CCOc1ncccc1C(=O)NCCc1ccc(Cl)cc1	-12.2%	-3.6%	?	-1.1%	·	-2.6%	·	·	·	·	·
O=C(NCc1ccccc1)c1ccc(CNS(=O)(=O)c2ccc(Br)cc2)cc1	·	·	·	-9.1%	-7.0%	·	·	·	·	·	·
